Measured values: the supplement of paper PMC10338343
± gives the standard deviation.

system: MILI (PIWIL2) piRISC loaded with L1MC piRNA (26 nt); experiment: pre-steady-state target cleavage rate (min^-1); guide: L1MC piRNA 5'p-UAACUAAAUACUAUGCAAGCUGUAGG; MIWI and MILI are mouse PIWI proteins and EfPiwi is from a freshwater sponge; tags in brackets are library labels; higher = faster piRNA-guided slicing of the target; conditions: auxiliary factor: 500 nM mouse GTSF1
Method in brief: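 With or without 500 nM GTSF1 partner protein, 1 nM active affinity-purified piRISC carrying one synthetic guide was mixed with 0.1 nM transcribed, DNA-blocked target RNA library in HEPES–potassium acetate buffer at 33 °C for 0–8 or 0–960 min. Uncleaved targets were sequenced and normalised to depth and to weakly complementary targets, three trials were pooled, and k3 was capped at 0.0001 min^-1. The pre-steady-state cleavage rate came from a burst-and-steady-state fit.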

First: UCCUGCUACAGCUUGCAUAGUAUUUAAUUA
Second: UCCUGCUACAGCUAGCAUAGUAUUUAGAAA
The “pre-steady-state target cleavage rate” value of the first is lower: 0.126 ± 0.03 for the first, 0.227 ± 0.051 for the second.

Going from UCCUGGAACAGCUUGCAUAGUAUUUAGUA to UCCUGGAUCAGCUAGCAUAGUAUUUAGAAA, the “pre-steady-state target cleavage rate” value falls from 0.191 ± 0.02 to 0.139 ± 0.016.

Compared with UCCUCCUACAGCUUGCAAACUAUUUAGUUA, UCCUGGAUGAGUUUGCAUAGUAUUUAGUUA is higher in “pre-steady-state target cleavage rate” value: 0.0393 ± 0.0078 for the first, 0.17 ± 0.023 for the second.

UCCUGGUAGAGCUUGCAUAGUAUUUUGUUA and UCCUCCUACAGCUUGCAUAGUAUAAAGAAA are within error of each other in “pre-steady-state target cleavage rate” value: 0.143 ± 0.03 for the first, 0.0951 ± 0.023 for the second.

First: UCCUGCUACAGCUUGCAUACGUAUUUAGUUA
Second: UCCUCCUACAGCAUGCAUAGUAUUUACAAA
The “pre-steady-state target cleavage rate” value of the first is lower: 0.00697 ± 0.0042 for the first, 0.205 ± 0.037 for the second.

Going from UCCUGGAUGUGCUUUCAUAGUAUUUAGUUA to UCCUGCUACAGCUUGGAUAGAAUUUAGUUA, the “pre-steady-state target cleavage rate” value falls from 0.126 ± 0.018 to 0.0646 ± 0.014.

UCCUCCUACAGCUUGCAUAGUAUUUAGUAA and UCCUGCUACAGCUAGCAUAGUAUUUUGUUA are within error of each other in “pre-steady-state target cleavage rate” value: 0.246 ± 0.021 for the first, 0.244 ± 0.031 for the second.

UCCUCCUACAGCUUGCAUAGUAUUUAGUGUA and UCCUCCUACAGCUUGCAUAGUAUUUACAUA are within error of each other in “pre-steady-state target cleavage rate” value: 0.158 ± 0.027 for the first, 0.177 ± 0.041 for the second.

First: UCCUCCUACAGCUUGCAUAGUAUUUUGUAA
Second: UCCUGGAUCAGCUUGCAUAGUAUUUCGUUA
The “pre-steady-state target cleavage rate” value of the first is lower: 0.092 ± 0.019 for the first, 0.147 ± 0.034 for the second.

UCCUGGUGCAGCUUGCAUAGUAUUUAGUUA and UCCUGGAACAGCUUGCAUAGUAUUUAGGUUA are within error of each other in “pre-steady-state target cleavage rate” value: 0.287 ± 0.017 for the first, 0.23 ± 0.041 for the second.

Compared with UCCUCGUACAGCUUGCAUAGUAUUUAGAAA, UCCUGGUACAGUUUGCAUAGUAUUUAGUUA is higher in “pre-steady-state target cleavage rate” value: 0.131 ± 0.024 for the first, 0.254 ± 0.02 for the second.

Compared with UCCUCCUACAGCUUGCAUAGUAUUUAUUA, UCCUGGAACAGCUUGCAUAGUAGUUUAGUUA is higher in “pre-steady-state target cleavage rate” value: 0.0949 ± 0.023 for the first, 0.175 ± 0.013 for the second.

Going from UCCUGCUACAGCUUGCUUAGUAUUUUGUUA to UCCUCCUACAGCUUGCAUUGUAUUUACAAA, the “pre-steady-state target cleavage rate” value falls from 0.156 ± 0.027 to 0.0269 ± 0.0098.

First: UCCUGGAUGAGCUUGCAUAGAAUUUAGUAA
Second: UCCUGGAACAGCUUGCAUAGUAUGUAGUUA
The “pre-steady-state target cleavage rate” value of the first is lower: 0.0264 ± 0.011 for the first, 0.206 ± 0.034 for the second.

First: UCCUCCUACAGCUUGCUUAGUAUAUAGUUA
Second: UCCUGGAACAGCUUGCAUAGUAUAUAGAAA
The “pre-steady-state target cleavage rate” value of the first is higher: 0.271 ± 0.024 for the first, 0.0917 ± 0.026 for the second.

UCCUCCUACAGGUUGCAUAGUAUUUACAAA and UCCUGGAUGUGCUUCAUAGUAUUUAGUUA are within error of each other in “pre-steady-state target cleavage rate” value: 0.052 ± 0.014 for the first, 0.046 ± 0.01 for the second.

UCCUGGAACAGCUUGCUUAGUAUUUAGUAA and UCCUGGAACAGCUUGCAUAGUAUUUAGUCA are within error of each other in “pre-steady-state target cleavage rate” value: 0.238 ± 0.022 for the first, 0.224 ± 0.024 for the second.

Going from UCCUGGUACAGCUUGCAUAGUAAUUAGUUA to UCCUCCUACAGCUUGGUAAGUAUUUAGUUA, the “pre-steady-state target cleavage rate” value falls from 0.317 ± 0.034 to 0.185 ± 0.017.

Going from UCCUGGAUGAGCUAGCAUUGUAUUUAGUUA to UCCUGCUACAGCUUGCAUAGUUUUUAGUUA, the “pre-steady-state target cleavage rate” value rises from 0.0518 ± 0.0092 to 0.0767 ± 0.014.

For UCCUCCUACAGCUUGCAUAGUUUUUAGAUA, the “pre-steady-state target cleavage rate” value was 0.0768 ± 0.022.
